Assay [1] is described as follows: stimulators of insulin release from INS-1E, primary screen, cell-based, 5 mM glucose, NPC library (AID 1117329;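 active = compound raises insulin release from rat beta cells at 5 mM glucose, no numeric limit stated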). Particulars: rat INS-1E insulin secretion, at 10 µM, stronger effect = higher value.
Assay [2] in a line: growth inhibition of GSK3B-pretreated HCT116 cells – cell-based, CellTiter-Glo, 0.2 to 20 µM (AID 1117336;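 active = compounds lowering colon cancer cell viability after pretreatment blocking the GSK3B kinase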). Particulars: HCT116 viability after GSK3B inhibitor, at 20 µM, stronger effect = higher value.
Assay [3] in a line: inhibition of endothelial tube formation, primary screen, imaging, VEGF stimulated, CD31 staining, tube area, NPC library (AID 1117340;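 active = compound that reduces growth-factor-driven endothelial tube area in a mixed cell culture, no cutoff stated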). Particulars: VEGF-stimulated ADSC/ECFC co-culture, at 10 µM, stronger effect = higher value.
Assay [4] can be described thus: glucagon-like peptide 1 release enhancers, primary assay, NCI-H716 cell line, NPC library (AID 1117341;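 active = compound raises GLP1 secretion from the human gut endocrine cells, with no numeric limit stated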). Particulars: NCI-H716 cells, at 10 µM, stronger effect = higher value.
A short description of assay [5]: HCT116 colon cancer cell growth inhibition, primary screen, CellTiter-Glo luminescence, NPC library (AID 1117342;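 active = compounds that lower survival of HCT116 colon cancer cells in the luminescence readout, no numeric limit stated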). Particulars: at 20 µM (top of the series). For orientation: ATP-based viability assays read luminescence as a measure of living cells.
Assay [6] is described as follows: CellTiter-Glo luminescent readout of SW480 viability loss, NPC library primary (AID 1117343). Particulars: CellTiter-Glo luminescence; at 20 µM (top of the series).
A short description of assay [7]: decreased DLD-1 cellular survival, CellTiter-Glo luminescent readout, NPC compound collection, primary HTS (AID 1117346;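 active = compounds that lower survival of DLD-1 colon cancer cells in the luminescence readout, no cutoff given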). Particulars: DLD-1 viability, CellTiter-Glo luminescence; at 20 µM (top of the series).
The target of assay [8] is 6-phosphogluconate dehydrogenase, decarboxylating (Homo sapiens) (UniProt P52209). Put plainly: 6PGD enzyme inhibitors, primary screen, biochemical, human, recombinant enzyme, NADPH absorbance (AID 1159550;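 active = at least 20% inhibition of 6-phosphogluconate dehydrogenase activity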). Particulars: recombinant 6PGD, NADPH absorbance 341 nm; at 10 µM; stronger effect = higher value.
Assay [9] can be described thus: differential killing of epithelial or mesenchymal cells, primary screen, imaging, PC-3E GFP, TEM4-18 mCherry, co-culture (AID 1345086;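 active = compounds killing one labelled cell type while sparing the other, by normalised counts and ratio limits, not self-fluorescent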;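 as to all read-outs here: cells exposed to compound for 72 h before imaging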;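 as to red/green cell ratio (normalised): normalised mesenchymal count divided by normalised epithelial count so high means epithelial killing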). Particulars: imaging cell counts, at 1 µM; for red/green cell ratio (normalised): actives lie on both sides, counts scaled to control wells, 1 = unselective.
[10] abbreviates: measured here: epithelial PC-3E GFP cell survival.
[11] abbreviates: measured here: mesenchymal TEM4-18 mCherry cell survival.

Active and inactive are the calls of the source.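 The calls were made as follows, unless noted: active = compounds that lower viability of the colon cancer cells in the luminescence readout, with no numeric limit stated; inactive = the rest.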

Chain of 6-phosphogluconate dehydrogenase, decarboxylating (Homo sapiens) (P52209 whole entry, looked up): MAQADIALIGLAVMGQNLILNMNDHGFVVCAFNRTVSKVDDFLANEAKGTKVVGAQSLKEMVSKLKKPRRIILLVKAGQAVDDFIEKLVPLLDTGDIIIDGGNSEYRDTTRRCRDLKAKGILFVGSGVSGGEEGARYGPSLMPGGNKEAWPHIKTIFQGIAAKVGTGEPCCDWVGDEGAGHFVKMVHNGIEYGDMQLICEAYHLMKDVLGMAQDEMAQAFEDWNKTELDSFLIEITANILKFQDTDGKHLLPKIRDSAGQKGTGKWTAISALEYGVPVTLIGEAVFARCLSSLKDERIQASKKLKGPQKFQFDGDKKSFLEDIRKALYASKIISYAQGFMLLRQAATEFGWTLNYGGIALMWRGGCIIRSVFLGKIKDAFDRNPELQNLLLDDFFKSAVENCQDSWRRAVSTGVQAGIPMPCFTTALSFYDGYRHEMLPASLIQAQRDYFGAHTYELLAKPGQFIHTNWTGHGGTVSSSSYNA

As to `C[N+]1(CCCCC[N+]2(C)CCCC2)CCCC1`, the insulin secretion stimulation in [1] is 2.5% (inactive). For the same compound, in assay [2], the viability decrease is -7% (inactive). The tube area decrease in [3] is -11.3% (inactive). Further, in assay [4], the GLP1 secretion stimulation is -1.6% (inactive). The inhibition of viability in assay [5] is -2.5% (inactive). Further, the values for the viability decrease (inhibition) in assay [6] and in assay [7] were -8.4% (inactive) and 6.3% (inactive), respectively. In assay [8], the inhibition was 10.2% (inactive). Further, in assay [9], the red/green cell ratio (normalised) was 0.92 (inactive). In addition, the normalised cell number was determined as 1.09 in assay [9] (setting [10]) and 1 in [9] (setting [11]).
In the case of `CN(C)CCOC(=O)COc1ccc(Cl)cc1`, in [1], the insulin secretion stimulation is 1.2% (inactive). For the same compound, the viability decrease in assay [2] is -0.8% (inactive). Further, in assay [3], the tube area decrease is -34.4% (inactive). Moreover, in assay [4], the GLP1 secretion stimulation is 1.2% (inactive). Further, in assay [5], the inhibition of viability is 7.1% (inactive). The values for the viability decrease (inhibition) in assay [6] and in assay [7] were -16% (inactive) and -7.4% (inactive), respectively. In addition, the inhibition in [8] is 17.7% (inactive). The red/green cell ratio (normalised) in assay [9] was 0.89 (inactive). The normalised cell number in assay [9] (setting [10]) came to 0.98; in assay [9] (setting [11]), 0.87.
For the compound `CCN(CC)CCOC(=O)C(c1ccccc1)C1CCCCC1` (configuration not stated), the insulin secretion stimulation in [1] was 18.2% (inactive). Besides, the viability decrease in assay [2] was -99.4% (inactive). Besides, the tube area decrease in assay [3] was 14.5% (inactive). Moreover, in [4], the GLP1 secretion stimulation is 2.9% (inactive). In assay [5], the inhibition of viability is 25% (inactive). The viability decrease (inhibition) in [6] is 36.2% (inactive); in assay [7], 48.4% (inactive). Also, the inhibition in assay [8] is 9.92% (inactive). Further, the red/green cell ratio (normalised) in assay [9] is 0.94 (inactive). The normalised cell number in [9] (setting [10]) was 0.95; in assay [9] (setting [11]), 0.89.
Regarding `COc1c2occc2c(OC)c2c(=O)cc(C)oc12`, in assay [1], the insulin secretion stimulation was 0.7% (inactive). For the same compound, the viability decrease in assay [2] was -6.4% (inactive). Also, the tube area decrease in assay [3] was 21.8% (inactive). Besides, the GLP1 secretion stimulation in assay [4] was 5.9% (inactive). The inhibition of viability in assay [5] is -7.6% (inactive). Besides, the viability decrease (inhibition) is 21.5% (inactive) in [6] and -0.4% (inactive) in assay [7]. For the same compound, the inhibition in assay [8] is 1.04% (inactive). Moreover, the red/green cell ratio (normalised) in [9] was 0.89 (inactive). Besides, the normalised cell number in assay [9] (setting [10]) was determined as 1.07; in assay [9] (setting [11]), 0.95.
`CCCC(C(=O)OCCN(CC)CC)(c1ccccc1)c1ccccc1`: the insulin secretion stimulation in assay [1] was 5.7% (inactive). For the same compound, the viability decrease in assay [2] was 52.5% (active). For the same compound, the tube area decrease in assay [3] was 9.6% (inactive). Further, the GLP1 secretion stimulation in [4] was 11.5% (inactive). Further, the inhibition of viability in assay [5] is 86.3% (active). Also, the viability decrease (inhibition) in assay [6] was 76.5% (active); in assay [7], 62.5% (active). The inhibition in assay [8] was 3.92% (inactive). Moreover, in [9], the red/green cell ratio (normalised) is 1.41 (inactive). The normalised cell number in assay [9] (setting [10]) was 0.9; in [9] (setting [11]), 1.28.
In the case of `OCc1ccccc1O`, the insulin secretion stimulation in [1] is -0.1% (inactive). Moreover, the viability decrease in assay [2] was -7.2% (inactive). For the same compound, the tube area decrease in assay [3] was 19.2% (inactive). For the same compound, in [4], the GLP1 secretion stimulation is -0.3% (inactive). The inhibition of viability in [5] is -6.03% (inactive). Also, the viability decrease (inhibition) was -5.8% (inactive) in [6] and -17.8% (inactive) in assay [7]. Besides, the inhibition in assay [8] is -10.9% (inactive). In addition, the red/green cell ratio (normalised) in assay [9] was 1.09 (inactive). The normalised cell number was found to be 0.88 in [9] (setting [10]) and 0.96 in [9] (setting [11]).
With `CN1CCC(=C2c3ccccc3Sc3ccccc32)CC1`, the insulin secretion stimulation in assay [1] is 28.8% (active). Further, in assay [2], the viability decrease is 77.2% (active). Moreover, the tube area decrease in [3] was 51.9% (active). In addition, the GLP1 secretion stimulation in assay [4] was -3.3% (inactive). Besides, the inhibition of viability in [5] is 36.4% (inactive). Further, the viability decrease (inhibition) in [6] is 80.2% (active); in [7], 23.6% (inactive). The inhibition in [8] is 13.2% (inactive). Moreover, the red/green cell ratio (normalised) in assay [9] is 1.08 (inactive). Further, the results for the normalised cell number in assay [9] (setting [10]) and in assay [9] (setting [11]) were 1.03 and 1.11, respectively.

In general, inhibition refers to the relative decrease from the control value, in per cent.
